Most compounds without a hit are left out; they make up all but 2.4% or so of the library.
D2 PAM-1: positive allosteric modulators of human D2 dopamine receptor. P14416. HEK293 T-REx D2, calcium flux, EC20 dopamine potentiation. potentiation, % at 10 µM. 340,000 tested, 0.34% active. AID 485347;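 active = potentiation over 3 SD above the plate norm, cut at about 30% in these data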
Target sequence (P14416 whole entry, looked up): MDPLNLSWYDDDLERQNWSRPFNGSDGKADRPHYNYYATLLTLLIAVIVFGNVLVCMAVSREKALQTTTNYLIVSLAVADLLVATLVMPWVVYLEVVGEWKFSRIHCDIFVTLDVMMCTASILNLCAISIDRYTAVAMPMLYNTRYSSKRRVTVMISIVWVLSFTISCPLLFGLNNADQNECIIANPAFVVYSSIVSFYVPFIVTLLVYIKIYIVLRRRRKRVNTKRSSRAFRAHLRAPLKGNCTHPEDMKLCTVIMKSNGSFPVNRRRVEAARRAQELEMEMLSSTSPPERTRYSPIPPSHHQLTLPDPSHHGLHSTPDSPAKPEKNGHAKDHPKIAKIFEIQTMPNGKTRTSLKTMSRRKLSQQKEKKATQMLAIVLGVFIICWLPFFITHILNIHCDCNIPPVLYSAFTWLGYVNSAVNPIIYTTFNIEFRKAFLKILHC
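Potentiation of an EC20 dopamine calcium response is measured in a force-coupled, tetracycline-inducible Hek293 Trex D2 line. Compound-only kinetic reads over 180 s flag agonists before dopamine addition.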
D2 ag-1: D2 dopamine receptor (human) agonism | P14416 | HEK293 T-REx D2 cells, calcium flux agonist mode | activation, % at 2 µM | 340,000 tested, 0.53% active;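 active = activation over 3 SD above normal in the single-dose calcium agonist read, cut at about 30% in these data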
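Calcium-flux readout, 1 cycle/sec over 180 s following compound pin transfer, in inducible HEK293 Trex D2 cells (force-coupled); dopamine controls included. Positive calcium responses during this window marked compounds as potential agonists.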
D2 PAM-2: positive allosteric modulators of human D2 dopamine receptor; P14416; 360,000 tested, 0.23% active; DiscoveRx D2 beta-arrestin cells, luminescence, 90 min; 100% = 57 uM dopamine signal; potentiation, % (test concentration not listed); AID 624464; in the data active = potentiation above about 50%
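PathHunter beta-arrestin assay in DiscoveRx D2 cells. Compounds were added with an EC20 of dopamine (50 nM final) for 90 min at 37 deg C. Luminescence was read 1 h after detection reagent, with 57 uM dopamine as the EC100 control.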
D2 antagonist: antagonists of human D2 dopamine receptor; P14416; HEK293 TREx D2 cells, calcium flux, dopamine EC80; inhibition, % at 10 µM; 340,000 tested, 2% active; in the data active = inhibition above about 30%; inactive = below that, where a call was filed
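HEK293 T-REx D2 cells, tet-induced, calcium dye no-wash. Cpd pintool add, 180 s kinetic, then EC80 DA, 180 s kinetic. Ca flux read.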
D2 ag-2: human D2 receptor agonism in beta-arrestin assay; P14416; DiscoveRx PathHunter D2 beta-arrestin, luminescence, 90 min; 100% = 57 uM dopamine signal; activation, % (concentration not given with the values); 360,000 tested, 0.084% active; AID 624465; in the data active = activation above about 40%
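Agonist mode: compounds alone added to overnight-plated D2 PathHunter cells for 90 min at 37 C, with 57 uM final dopamine (EC100) defining full response. Beta-arrestin recruitment detected by chemiluminescent reagent, read after 1 h at ambient temperature.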
Of the large screens only hits and unclear results are named; the others gave an inactive call.

CNC(=O)c1sccc1-n1cccc1	none
CC(=O)c1c(C)[nH]c(C(=O)OCCCCN2C(=O)c3ccccc3C2=O)c1C	D2 antagonist 48
Cc1cccc(NC(=S)N2CCN(c3ccccn3)CC2)c1	none
O=C(O)c1ccc(N2CCCS2(=O)=O)cc1	D2 antagonist 34.3
Cn1c(CC(=O)NNC(=O)c2ccc(F)cc2Cl)nc2ccccc21	none
COCC(C)n1c(SCc2ccc(OC)c(F)c2)nc2ccccc2c1=O (stereo not given)	none (no result: D2 PAM-1, D2 ag-1, D2 antagonist)
COc1ccc(OCC(O)CNC(=O)Nc2cc(F)ccc2C)cc1 (stereo not given)	D2 antagonist 38
CC(=O)Nc1ccc(NC(=O)CSc2nc(=O)n(Cc3cccnc3)c3c2CCC3)cc1	none (no result: D2 PAM-1, D2 ag-1, D2 antagonist)
Cc1ccc(NC(=O)c2ccc(-n3c(C)nnc3C)cc2)cc1F	none (no result: D2 PAM-2, D2 antagonist, D2 ag-2)
CC1=Nc2cc(C(=O)NCc3ccccc3Cl)ccc2Sc2c(C)ccc(C)c21	none (no result: D2 PAM-2, D2 antagonist, D2 ag-2)
Cc1ccc(C(=O)C2CCN(CC(=O)Nc3ccc(N(C)C)cc3)CC2)cc1	D2 antagonist 33
NC1=NC2(CCN(Cc3ccccc3)CC2)n2c(nc3ccccc32)N1	D2 antagonist 43
CCCCCCCCC(=O)NCCOc1ccc(OC)cc1	none
COc1cc2c(cc1OC)CN(C(=O)Nc1ccccc1Cl)CC2	D2 antagonist 34.7
CCOc1ccc(-c2nc(CSCC(=O)N3CCN(c4cccc(C(F)(F)F)c4)CC3)c(C)o2)cc1	none (no result: D2 PAM-2, D2 antagonist, D2 ag-2)
CCCCN1CCCC1CNC(=O)c1cc(C#N)c2ccccc2c1OC (stereo not given)	D2 antagonist 84 (no result: D2 PAM-2, D2 ag-2)
O=C(COc1ccc(Br)cc1)N1CCN(c2ccccc2)CC1	none
CC(Sc1nnc(-c2ccccc2F)n1C1CC1)C(=O)NC(N)=O (stereo not given)	D2 antagonist 45.3
Cc1cccc(C(=O)O/N=C(\N)c2ccc(Cl)cc2)c1	D2 ag-2 46.3
COc1ccc(Cl)cc1NC(=O)CSc1nc(N2CCOCC2)nc(N2CCOCC2)n1	none
O=C(COc1ccccc1)N1CCN(c2ccccc2)CC1	D2 antagonist 30.1
O=C(CCCOc1ccccc1)Nc1nc2ccccc2[nH]1	D2 PAM-1 70
CCOc1ccc(OCC)c(NC(=O)CCc2nc3cccnc3n2Cc2cccs2)c1	none (no result: D2 ag-1, D2 PAM-2, D2 antagonist, D2 ag-2)
COc1ccc(OCCOCCN2CCN(C)CC2)cc1	none
CCn1ccc2c(OCC(=O)NCc3ccc(C)cc3)cccc2c1=O	none (no result: D2 PAM-2, D2 antagonist, D2 ag-2)
Cc1cccc(/C=N\NC(=O)c2ccc(Cl)cc2)c1O	D2 antagonist 30.2
COc1cccc(Nc2nc(CC(C)=O)ns2)c1	D2 antagonist 32.8
COc1ccc(OC)c2sc(NC(=O)C3CC3)nc12	D2 antagonist 65
O=C(/C=C/c1ccc(S(=O)(=O)N2CCOCC2)cc1)N1CCN(c2ccc(F)cc2)CC1	none
CC(=O)Nc1ccc(NC(=O)C(C)OC(=O)CCC2CCCC2)cc1 (stereo not given)	D2 antagonist 30
Cc1cccc(CN2CCN(c3ccccn3)CC2)c1	D2 PAM-2 91.5, D2 ag-2 46.1 (no result: D2 PAM-1, D2 ag-1, D2 antagonist)
COc1ccc(C(=O)Nc2nc(C)c(C(C)=O)s2)cc1S(=O)(=O)N1CCOCC1	D2 antagonist 30
COC(=O)c1c(NC(=O)CN2CCN(c3ccccc3)CC2)c2c(C)cccc2n1C	none
CC(=O)c1c(C)[nH]c(C(=O)Nc2nc(C)cs2)c1C	D2 antagonist 33
O=C(NCc1ccc2c(c1)OCO2)Nc1cccc2ccccc12	none
CCCOc1cccc(C(=O)Nc2ccc(-c3nc4ccccc4o3)cc2)c1	none (no result: D2 ag-1, D2 PAM-2, D2 antagonist, D2 ag-2)
COc1ccc2nc(N(Cc3cccnc3)C(=O)c3ccco3)sc2c1	none (no result: D2 PAM-2, D2 antagonist, D2 ag-2)
Cc1ccc(C)c(OCC(O)CN2CCc3ccccc3C2)c1C (stereo not given)	none
Cc1ccc(NC(=O)CNC2CCCCC2)cc1Cl	D2 antagonist 30

Assay outcomes: PubChem, National Center for Advancing Translational Sciences (NCATS)
